Several values for one entry are separate records, joined by “and”; a condition that tells them apart may be missing. Equal entries are not always repeated. The whole screen tested about 350,000 compounds, of which about 31,000 (8.9%) were called active. Not shown: some 15% with an inconclusive outcome. This excerpt belongs to a sample that is enriched for actives. A number with no mark means an inactive call. Calls come from the whole dose curve; as a rule, active = well fitted inhibition curve with a large enough effect; inconclusive = small, poorly fitted or top-dose-only effect; inactive = no such curve, though single readings can be large or run the other way.
% is set by controls: 0 for no effect and ±100 for the full control effect; potency is the fitted concentration of half-maximal effect.

The assay deals with Histone-lysine N-methyltransferase EHMT2 (Homo sapiens) (UniProt Q96KQ7). Nature of the assay: qHTS Assay for Inhibitors of Histone Lysine Methyltransferase G9a. Note: nearly all actives have a fitted effect of over 75% in size. As to conditions: G9a H3K9 monomethylation, AlphaScreen, 2 h; series mostly up to 59 µM; activity, negative = inhibition: at the top concentration. The method, boiled down: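 G9a (20 nM) was preincubated 15 min with compound, then reacted 2 h at room temperature with 500 nM biotin-H3K9 peptide and 20 µM SAM. Monomethyl-H3K9 detected by AlphaScreen using anti-H3K9me1 antibody.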
Histone-lysine N-methyltransferase EHMT2 (Homo sapiens), sequence (Q96KQ7 913-1193 limits assumed): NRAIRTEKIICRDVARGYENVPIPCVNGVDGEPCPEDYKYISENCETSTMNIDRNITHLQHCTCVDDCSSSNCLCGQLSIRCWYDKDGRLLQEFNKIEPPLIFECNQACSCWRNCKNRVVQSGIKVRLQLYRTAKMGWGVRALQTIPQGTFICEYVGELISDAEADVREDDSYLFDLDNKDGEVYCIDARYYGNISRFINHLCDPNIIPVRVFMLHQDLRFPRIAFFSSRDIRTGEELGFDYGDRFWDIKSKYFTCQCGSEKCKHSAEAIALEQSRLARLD
In the case of `CC(C)C(=O)Nc1ccc(C(=O)NNC(=O)c2cccs2)cc1`, the “activity, negative = inhibition” value is 61.3%.
The same measure, in the same setting: next, `COc1cc(OC)cc(C(=O)Nc2cc3nn(-c4ccccc4)nc3cc2Cl)c1`: -33.1%.
On to `CCN1CCN(CC(=O)c2cc(OC)c(OC)c(OC)c2)CC1`, for which the Potency was 39.8 µM (active).
Consider `O=C(NC1CCCCC1)c1ccc(-c2ccc(Cl)cc2)o1`, for which the Potency was 44.7 µM (active).
Take `CCOC(=O)c1[nH]c2ccc(OC)cc2c1NC(=O)N1CCOCC1`: the Potency is 50.1 µM (active).
`COc1ccc(Cl)cc1N(C)C(=O)c1cc2c(=O)oc3ccc(C)cc3c2s1`: the “activity, negative = inhibition” value is 4.3%.
Same read-out and setting: next, `Cc1ccc(S(=O)(=O)N2CCN(C(=O)N3CCOCC3)CC2)c(C)c1`: 11.4% [at 102 µM].
As for `Cc1ccc(S(=O)(=O)N2CCCC(C(=O)N3CCN(C)CC3)C2)cc1` (stereo unspecified), the Potency was 10 µM (active).
Regarding `O=C(OCC(=O)N1CCCCCC1)c1cnc(Cl)c(Cl)c1`, the “activity, negative = inhibition” value is -2.7%.
On to `CC1CCN(c2ccc(-c3ccc(NC(=O)c4ccco4)cc3)nn2)CC1`, for which the activity, negative = inhibition was -2% [at 102 µM].
In the case of `O=C(O)CC1S/C(=N\N=C/c2ccccc2O)N(c2ccc(O)cc2)C1=O` (stereo unspecified), the “activity, negative = inhibition” value was 31.1%.
Regarding `Cc1cc(C)c(NC(=O)CN2CCCCCC2)c(C)c1`, the “activity, negative = inhibition” value is 41.6% [at 0.501 µM].
Still for that read-out and setting: next, `CCOc1ccc(S(=O)(=O)N2CCC(C(=O)NCC(=O)Nc3cccc(Cl)c3C)CC2)cc1`: 15.9%; `Cc1ccc(CC2C(=O)N(c3ccc(F)cc3)C(=O)C2C)cc1` (stereo unspecified): 2.4% [at 0.501 µM].
With `O=C(c1ccc2ccccc2n1)N1CCN(c2ccccc2Cl)CC1`, the Potency is 44.7 µM (active).
Turning to `Cc1ccccc1Nc1nc(N)nc(COC(=O)CCC(=O)c2ccc(F)cc2)n1`, the activity, negative = inhibition is -37.6% [at 102 µM].
Same read-out and setting: next, `Cc1ccc(OCC(=O)NC(C)c2ccccc2)cc1C` (stereo unspecified): 15.5% [at 102 µM]; `COc1ccc2c(c1)c(C(=O)N/N=C/c1cccs1)c(C)n2C`: 28.4% [at 102 µM].
As to `COc1cc(CN(CC2CCCO2)C(=O)c2ccccc2F)cc(OC)c1OC` (stereo unspecified), the “activity, negative = inhibition” value is -3.03%.
Take `COc1ccc(CNC(=O)CSc2n[nH]c(N)n2)cc1OC`: the Potency is 79.4 µM (active).
Consider `CCc1nc(C)ccc1OCC(=O)N(CC)CC`, for which the Potency is 28.2 µM (active).
Regarding `COc1ccccc1N1CCN(C(=O)c2ccc(NC3=NC4CS(=O)(=O)CC4S3)cc2)CC1` (stereo unspecified), the “activity, negative = inhibition” value is 18.8% [at 102 µM].
For `CCOc1ccc(CNC(=O)Cn2cc3c(n2)-c2c(oc(C(=O)N4CCCC4)c2C)CC3)cc1`, the “activity, negative = inhibition” value is -35.9%.
Take `Oc1ccc(Cn2cc[nH]c2=S)cc1`: the Potency is 3.16 µM (active) and 2.99 µM (active).
With `CN(C(=O)CSc1nnc(-c2ccc(C(C)(C)C)cc2)n1C)C1CCS(=O)(=O)C1` (stereo unspecified), the “activity, negative = inhibition” value was 1.39% [at 12.7 µM].
Turning to `CC1CC(=O)Nc2ccccc2N1C(=O)COc1ccc2cc(Br)ccc2c1` (stereo unspecified), the activity, negative = inhibition was -5.57% [at 2.33 µM].
Take `O=C(Nc1ccc(N2CCCCC2)cc1)c1cc(S(=O)(=O)N2CCOCC2)ccc1F`: the Potency was 17.8 µM (active).
As for `O=C(COc1ccc(Cl)cc1)NC(=S)Nc1ccccc1N1CCOCC1`, the activity, negative = inhibition is 1.64% [at 102 µM].
Regarding `Cc1nnc(SCC(=O)N2CCc3ccccc32)n1-c1ccccc1`, the “activity, negative = inhibition” value was -14.8%.
Regarding `COc1ccc(/C=C/c2noc(-c3ccccc3OC(C)=O)n2)cc1`, the “activity, negative = inhibition” value was 19.6% [at 102 µM].
On to `Oc1ccc(/C=N/N(Cc2ccccc2)c2ccccc2)cc1`, for which the Potency is 39.8 µM (active).
In the case of `O=C(CN1c2ccccc2S(=O)(=O)c2ccccc21)Nc1cccc(C(F)(F)F)c1`, the “activity, negative = inhibition” value was -10.5%.
Still for that read-out and setting: next, `COc1ccc(/C=C2\SC(=O)N(CCC(=O)NC3CCS(=O)(=O)C3)C2=O)cc1` (stereo unspecified): 10.4% [at 102 µM].
As for `CC(=O)Nc1ccc(S(=O)(=O)N2CCC(C(=O)N[C@@H](Cc3ccccc3)C(=O)O)CC2)cc1`, the “activity, negative = inhibition” value was 13.7% [at 102 µM].
Still for that read-out and setting: the value for `COc1ccc(CNC(=O)CN(c2ccc(OC)c(Cl)c2)S(=O)(=O)c2ccc(C)cc2)cc1` was 33.2% [at 102 µM]; that for `O=C(Nc1nnc(S(=O)(=O)N2CCCc3ccccc32)s1)c1cccc(F)c1` was -6.49%; that for `CC1CC(C)CN(c2ccc(S(=O)(=O)N3CCOCC3)cc2)C1` (stereo unspecified) was -7.51% [at 12.7 µM].
On the same count and under the same terms, next, `COc1ccc(OC)c(NC(=O)CSc2nc3ccccc3nc2N2CCCCC2)c1`: 29.4%.
In the case of `Cc1ccccc1-c1cc(C(=O)NCC2CC2)n(CC2CC(c3cccnc3)=NO2)n1` (stereo unspecified), the “activity, negative = inhibition” value is -3.05% [at 0.501 µM].
As to `CN(C)CCCn1c(SCc2ccc(Cl)cc2)nnc1-c1ccncc1`, the “activity, negative = inhibition” value is 14% [at 0.501 µM].
As for `CCC(C)N(C(=O)COC(=O)c1nc(Cl)ccc1Cl)C1CCS(=O)(=O)C1` (stereo unspecified), the activity, negative = inhibition was -0.744% [at 0.501 µM].
Take `C[C@@H]1NC(=O)[C@@]2(C)[C@@H](c3ccccc3)[C@H]3COc4ccccc4[C@@H]3N2C1=O`: the “activity, negative = inhibition” value was -3.98% [at 0.501 µM].
For `COc1ccccc1NC(=O)c1cc(S(=O)(=O)NCCc2ccccc2)ccc1F`, the “activity, negative = inhibition” value was -2.37%.
Turning to `CCCC(=O)Nc1cc2nn(-c3ccccc3)nc2cc1C`, the “activity, negative = inhibition” value is 6.98%.
The same measure, in the same setting: the value for `COc1ccccc1OCCNC(=O)c1cc([N+](=O)[O-])cc([N+](=O)[O-])c1` was -33.4% [at 102 µM]; that for `Cc1[nH]c2ccccc2c1/C=N\NC(=O)Cn1nnc(-c2ccccc2)n1` was 20.7%.
Take `O=C(CCn1c(=O)[nH]c2ccccc2c1=O)NCCCN1CCN(c2cccc(Cl)c2)CC1`: the “activity, negative = inhibition” value is -3.86%.
Turning to `O=C(c1ccc2c(c1)N(Cc1ccc(Cl)cc1)C(=O)c1ccccc1S2(=O)=O)N1CCCCC1`, the “activity, negative = inhibition” value is -1.97%.
Same read-out and setting: next, `CC(=O)N1CCN(CC(c2ccccc2)c2ccccc2)CC1`: -30.3% [at 102 µM]; `COc1cc(C(=O)NCc2ccncc2)cc(Br)c1OCc1ccccc1`: 1.4% [at 102 µM].
`Nc1ccc2c3c(cccc13)C(=O)NC2=O`: the activity, negative = inhibition is 29.3% [at 12.7 µM].
On the same count and under the same terms, next, `COc1ccc(Br)cc1/C=N/NC(=O)c1cccc(S(=O)(=O)N2CCOCC2)c1`: 3.74% [at 102 µM].
For the compound `CN(CC(=O)Nc1cccc(F)c1)C(=O)C1=COCCO1`, the activity, negative = inhibition is 4.45% [at 102 µM].
Consider `O=C(N/N=C/c1cccc([N+](=O)[O-])c1)c1ccncc1`, for which the “activity, negative = inhibition” value was 25.8% [at 102 µM].
`Cc1ccc(-c2cc(C(F)(F)F)c(C#N)c(SCC(=O)Nc3ccccc3)n2)cc1`: the Potency entry is “inactive”.
As for `CSc1nc(-c2ccc(F)cc2)nc2c1Cc1c(CO)cnc(C)c1O2`, the “activity, negative = inhibition” value is -2.18%.
In the case of `c1csc(-c2cn3c(n2)SCC3)c1`, the Potency is 17.8 µM (active).
For the compound `CC(=O)c1ccc(NC(=O)C(C)NCc2ccc(Cl)cc2)cc1` (stereo unspecified), the “activity, negative = inhibition” value was 7.53% [at 102 µM].
Take `Cc1cccc(N2C(=O)SC(SC(=Nc3ccccc3)Nc3ccccc3)C2=O)c1` (stereo unspecified): the Potency was 3.55 µM (active).
Take `CCOc1cc(-c2nnc(SCC(=O)NC3CCCCC3)nc2-c2ccc(OC)c(OCC)c2)ccc1OC`: the Potency was 8.91 µM (active).
As to `Cc1cccc(N(C(=O)Cc2cccs2)C(C(=O)NCc2ccco2)c2ccncc2)c1` (stereo unspecified), the “activity, negative = inhibition” value is 5.39% [at 102 µM].

The values above are taken from PubChem BioAssay AID504332 (National Center for Advancing Translational Sciences (NCATS), 2011).
